Values joined by “and” are separate entries in the source; they are usually repeats but may differ in a detail not shown here. Equal values may be shown once. Results filed as inconclusive are left out. Active and inactive are the calls of the source. The call rests on the fitted dose curve; in most records, active means well fitted curve in the direction sought with a large enough effect; inconclusive means small, poorly fitted or top-dose-only effect, or another doubt; inactive means no such curve, though single readings can be large or run the other way.
Experiment: qHTS Assay for Identifying Gametocytocidal Compounds (AID 743244);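 on max response: actives lower the fluorescent signal which means gametocytes are killed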
Conditions: P. falciparum 3D7 stage III-V gametocytes, alamarBlue, 72 h; max response: stronger effect = lower value
In short: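 Fluorescence at Ex 525/Em 598 nm, recorded 24 h after alamarBlue addition, reports residual metabolic activity of 3D7 gametocytes (stages III–V) following 72 h compound exposure at 37 °C, 5% CO2.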
In the case of `Cc1ncc(CSSCc2cnc(C)c(O)c2CO)c(CO)c1O`, the max response was -2.24% (inactive). In the case of `CCCCCCC[N+](CC)(CC)CCCCc1ccc(Cl)cc1`, the Potency was 3.55 µM (active). For `COc1cc(OC)cc(OC)c1`, the max response was 0.294% (inactive). For `CC(C)(CO)[C@@H](O)C(=O)NCCCO`, the max response was 14.7% (inactive). For `CC[N+](CC)(CCNC(=O)C(=O)NCC[N+](CC)(CC)Cc1ccccc1Cl)Cc1ccccc1Cl`, the max response was 15.6% (inactive). With `CC(=O)OCC(=O)[C@@]12N=C(C)O[C@@H]1C[C@H]1[C@@H]3CCC4=CC(=O)C=C[C@]4(C)[C@H]3[C@@H](O)C[C@@]12C` the max response was -5.59% (inactive). For `CCCCN1CCCC1C(=O)Nc1c(C)cc(C)cc1C` (centres undefined), the max response was -5.69% (inactive). With `COc1ccc(OC)c(C(O)CNC(=O)CN)c1` (centres undefined) the max response was -3.82% (inactive). With `CCN1CCN(c2cc3c(cc2F)c(=O)c(C(=O)O)cn3C2CC2)CC1` the max response was 1.09% (inactive). In the case of `CC(C)n1nc(-c2cc3cc(O)ccc3[nH]2)c2c(N)ncnc21`, the max response was -4.02% (inactive). In the case of `COc1cc(C(=S)N2CCOCC2)cc(OC)c1OC`, the max response was 7.8% (inactive). With `NC(=O)CC[C@@H]1NC(=O)[C@H](Cc2ccccc2)NC(=O)[C@H](Cc2ccc(O)cc2)NC(=O)CCSSC[C@@H](C(=O)N2CCC[C@H]2C(=O)N[C@@H](CCCN=C(N)N)C(=O)NCC(N)=O)NC(=O)[C@H](CC(N)=O)NC1=O` the max response was 1.03% (inactive) and -0.48% (inactive). With `CCOc1ccc(Cc2nccc3cc(OCC)c(OCC)cc23)cc1OCC` the max response was 10.4% (inactive). With `C#C[C@]1(O)CC[C@H]2[C@@H]3CCC4=CC(=O)CC[C@@H]4[C@H]3CC[C@@]21C` the max response was 8.68% (inactive).
On the % scale 0 is the no-effect control and ±100 the full control effect; potency means the concentration at half of the fitted maximal effect.
